Data: the supplement of paper PMC10849652
Targets with a hit are over-represented here; the source holds about 8,800 in all. About 0.5% of all pairs of compound and target were hits.

Key:
Test in all cases: log2 fold change, soluble protein after heating vs DMSO (PISA); higher = thermal stabilisation; K562 lysate, 10 uM; active = over 0.2 and 3.5 SD of the protein, either way, in both replicates (recomputed)
[1] = compound: NCC(=O)Nc1ccc(-n2nc(C(F)(F)F)cc2-c2ccc3c(ccc4ccccc43)c2)cc1
Outline: (§1)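 Quantification was by TMTpro 16plex LC-MS/MS with equalised channel sums, applied to the supernatant after 21,000xg for 90 min. Samples were crude K562 extract at 1 mg/mL protein in PBS pH 7.4 with 1 mM MgCl2, treated with 10 μM compound for 30 min, heated for 3 min across 48°C-58°C, pooled and brought to 0.5% NP-40 at 4°C. Values are log-two fold changes in thermal stability relative to solvent controls, from duplicates.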

vorinostat = compound: O=C(CCCCCCC(=O)Nc1ccccc1)NO [vorinostat]
Outline: as §1

silmitasertib = compound: O=C(O)c1ccc2c(c1)nc(Nc1cccc(Cl)c1)c1ccncc12 [silmitasertib]
Outline: as §1

[2] = compound: O=C1NC(=O)C(c2cnc3ccccn23)=C1c1cn2c3c(cc(F)cc13)CN(C(=O)N1CCCCC1)CC2
Outline: as §1

entospletinib = compound: c1cn2cc(-c3ccc4cn[nH]c4c3)nc(Nc3ccc(N4CCOCC4)cc3)c2n1 [entospletinib]
Outline: as §1

Measured: log2 fold change

PAN2 isoform 2 (UniProt Q504Q3)
Chain of UniProt Q504Q3 (Q504Q3 whole entry, looked up): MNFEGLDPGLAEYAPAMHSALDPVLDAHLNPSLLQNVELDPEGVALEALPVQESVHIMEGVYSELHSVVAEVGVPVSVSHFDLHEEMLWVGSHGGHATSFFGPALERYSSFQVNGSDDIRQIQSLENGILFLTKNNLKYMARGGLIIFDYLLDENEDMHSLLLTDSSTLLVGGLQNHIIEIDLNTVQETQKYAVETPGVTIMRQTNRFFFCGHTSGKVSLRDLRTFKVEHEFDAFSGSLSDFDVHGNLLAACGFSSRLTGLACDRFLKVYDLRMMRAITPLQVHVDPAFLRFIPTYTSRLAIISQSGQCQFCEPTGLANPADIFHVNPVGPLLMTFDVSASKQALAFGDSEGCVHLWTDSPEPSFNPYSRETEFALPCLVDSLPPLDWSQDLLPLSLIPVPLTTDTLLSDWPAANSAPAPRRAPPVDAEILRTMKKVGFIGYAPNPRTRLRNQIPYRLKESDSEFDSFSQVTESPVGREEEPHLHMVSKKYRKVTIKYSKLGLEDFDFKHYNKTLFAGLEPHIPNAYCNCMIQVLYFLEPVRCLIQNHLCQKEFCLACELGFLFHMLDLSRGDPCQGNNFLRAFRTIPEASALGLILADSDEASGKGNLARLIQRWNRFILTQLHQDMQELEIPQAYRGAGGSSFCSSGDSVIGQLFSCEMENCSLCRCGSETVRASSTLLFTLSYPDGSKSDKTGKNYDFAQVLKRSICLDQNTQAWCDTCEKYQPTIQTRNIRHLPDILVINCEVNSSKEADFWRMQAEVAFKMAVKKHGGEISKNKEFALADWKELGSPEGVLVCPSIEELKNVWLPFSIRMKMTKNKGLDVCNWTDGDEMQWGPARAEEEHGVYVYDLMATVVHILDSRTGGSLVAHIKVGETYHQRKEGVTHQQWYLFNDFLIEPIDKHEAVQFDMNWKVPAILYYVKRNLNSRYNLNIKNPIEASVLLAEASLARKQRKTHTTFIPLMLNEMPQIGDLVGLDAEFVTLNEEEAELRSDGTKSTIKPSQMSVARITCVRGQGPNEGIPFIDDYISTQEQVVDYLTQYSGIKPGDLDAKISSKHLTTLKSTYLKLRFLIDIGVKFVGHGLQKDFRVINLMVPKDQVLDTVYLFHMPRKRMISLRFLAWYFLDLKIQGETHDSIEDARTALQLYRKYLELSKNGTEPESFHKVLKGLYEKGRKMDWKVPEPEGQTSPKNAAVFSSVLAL
inactive: [1] 0.11 | vorinostat -0.097 | silmitasertib 0.038 | [2] -0.056 | entospletinib 0.038

NSUN7 (UniProt Q8NE18)
Chain of UniProt Q8NE18 (Q8NE18 whole entry, looked up): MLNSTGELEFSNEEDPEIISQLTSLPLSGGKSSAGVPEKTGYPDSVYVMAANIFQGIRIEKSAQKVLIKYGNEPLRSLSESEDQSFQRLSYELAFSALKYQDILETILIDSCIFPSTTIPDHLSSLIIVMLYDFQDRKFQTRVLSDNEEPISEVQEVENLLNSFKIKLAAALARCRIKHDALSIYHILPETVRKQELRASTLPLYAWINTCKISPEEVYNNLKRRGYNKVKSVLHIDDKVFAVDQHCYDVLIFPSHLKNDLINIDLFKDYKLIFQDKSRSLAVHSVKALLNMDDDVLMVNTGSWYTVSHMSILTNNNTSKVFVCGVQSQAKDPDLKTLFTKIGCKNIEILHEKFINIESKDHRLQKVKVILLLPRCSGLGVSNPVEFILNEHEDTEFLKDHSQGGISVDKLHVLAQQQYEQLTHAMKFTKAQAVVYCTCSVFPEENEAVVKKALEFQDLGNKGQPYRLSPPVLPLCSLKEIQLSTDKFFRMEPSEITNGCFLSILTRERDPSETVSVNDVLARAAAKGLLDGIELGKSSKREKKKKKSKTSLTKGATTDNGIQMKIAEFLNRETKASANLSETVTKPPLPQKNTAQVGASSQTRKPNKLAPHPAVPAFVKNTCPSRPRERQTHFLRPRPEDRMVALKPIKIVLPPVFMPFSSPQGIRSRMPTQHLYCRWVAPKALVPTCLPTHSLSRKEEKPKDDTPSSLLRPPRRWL
inactive: [1] 0.241 | vorinostat -0.003 | silmitasertib 0.005 | [2] -0.108 | entospletinib -0.042

OAT (UniProt P04181)
Chain of UniProt P04181 (P04181 whole entry, looked up): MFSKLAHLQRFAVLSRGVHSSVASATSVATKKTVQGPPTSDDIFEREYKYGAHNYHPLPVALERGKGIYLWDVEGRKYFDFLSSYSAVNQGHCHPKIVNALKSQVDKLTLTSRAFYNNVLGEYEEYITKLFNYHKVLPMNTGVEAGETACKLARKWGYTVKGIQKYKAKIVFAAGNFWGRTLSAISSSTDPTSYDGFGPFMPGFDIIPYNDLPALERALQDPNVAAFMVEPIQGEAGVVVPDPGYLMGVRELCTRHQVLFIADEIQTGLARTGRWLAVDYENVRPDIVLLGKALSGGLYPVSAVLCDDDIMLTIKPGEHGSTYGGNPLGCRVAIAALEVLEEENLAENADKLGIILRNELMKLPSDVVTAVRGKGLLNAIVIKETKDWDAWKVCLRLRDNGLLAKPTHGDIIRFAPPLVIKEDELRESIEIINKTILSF
inactive: [1] 0.053 | vorinostat 0.168 | silmitasertib -0.006 | [2] 0.042 | entospletinib 0.029

NUCB2 (UniProt P80303)
Chain of UniProt P80303 (P80303 whole entry, looked up): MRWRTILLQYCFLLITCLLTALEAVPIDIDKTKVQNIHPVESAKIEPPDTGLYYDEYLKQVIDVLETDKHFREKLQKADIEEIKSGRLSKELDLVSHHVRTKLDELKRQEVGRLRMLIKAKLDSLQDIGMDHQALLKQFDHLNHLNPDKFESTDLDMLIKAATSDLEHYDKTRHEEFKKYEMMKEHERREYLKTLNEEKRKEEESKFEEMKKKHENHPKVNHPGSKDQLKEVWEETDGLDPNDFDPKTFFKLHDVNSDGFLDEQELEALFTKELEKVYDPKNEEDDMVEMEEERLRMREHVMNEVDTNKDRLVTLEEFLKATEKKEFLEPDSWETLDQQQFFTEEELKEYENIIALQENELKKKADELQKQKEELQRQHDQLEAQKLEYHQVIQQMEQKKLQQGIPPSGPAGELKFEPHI
inactive: [1] 0 | vorinostat 0.133 | silmitasertib -0.026 | [2] -0.007 | entospletinib -0.008
